Measured values as given in the supplement of paper PMC9262897, “Low-cost anti-mycobacterial drug discovery using engineered E. coli” (Nature Communications, 2022).
Counter-ions that a name gives are not always drawn. ± gives the standard deviation of the averaged measurements.

Assays:
Assay in all cases: growth (OD600 after 10 h); higher = more growth (less inhibition)
[1] = test system: E. coli TESEC Alr+ wild-type control; settings: compound 0.1 mM; raw OD600 reference: median of DMSO wells 0.241, cell-free background 0.041
Description: (§1)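 TESEC Mtb Alr E. coli, or the Alr+ wild-type control, in 384-well plates with Prestwick library compounds at 0.1 mM and 1% DMSO, across arabinose induction levels of 1E3 to 1E7 nM. Growth is read as OD600 after 10 h at 37 °C in triplicate biological replicates.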

E. coli TESEC Mtb Alr [2] = settings: compound 0.1 mM
Description: as §1

E. coli TESEC Mtb Asd = settings: compound 0.1 mM
Description: (§2)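 TESEC E. coli strains in which the native enzyme is deleted and replaced by arabinose-inducible Mtb Asd, DapB, CysH or TrpD, each grown in its selective medium. Strains were screened against the Prestwick library at 0.1 mM and 1% DMSO in 384-well format at low and high arabinose induction. Growth is read as OD600 after 10 h in triplicate.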

E. coli TESEC Mtb DapB = settings: compound 0.1 mM
Description: as §2

E. coli TESEC Mtb Alr [3] = settings: compound 0.1 mM; remark: listed apart in the source
Description: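 TESEC Mtb Alr E. coli (ΔaraC ΔtolC ΔentC Δalr ΔdadX, arabinose-inducible Mtb Alr) or the Alr+ wild-type control strain, grown in defined M9-fructose medium without D-alanine in 96-well plates with Prestwick library compounds at 0.1 mM and 1% DMSO. Low Alr induction is 0.1 µM arabinose and high induction is 10 mM arabinose.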

[4] = arabinose 1000 nM, raw OD600 reference: median of DMSO wells 0.294, cell-free background 0.041
[5] = arabinose 10000 nM, raw OD600 reference: median of DMSO wells 0.264, cell-free background 0.041
[6] = arabinose 100000 nM, raw OD600 reference: median of DMSO wells 0.201, cell-free background 0.041
[7] = arabinose 1000000 nM, raw OD600 reference: median of DMSO wells 0.193, cell-free background 0.041
[8] = arabinose 10000000 nM, raw OD600 reference: median of DMSO wells 0.146, cell-free background 0.041
[9] = arabinose induction (level): High, raw OD600 reference: median of DMSO wells 0.331, cell-free background 0.041
[10] = arabinose induction (level): Low, raw OD600 reference: median of DMSO wells 0.417, cell-free background 0.041
[11] = arabinose induction (level): High, raw OD600 reference: median of DMSO wells […], cell-free background 0.041
[12] = arabinose induction (level): Low, raw OD600 reference: median of DMSO wells 0.227, cell-free background 0.041
[13] = arabinose 100 nM, raw OD600 reference: median of DMSO wells 0.413, cell-free background 0.052
[14] = arabinose 10000000 nM, raw OD600 reference: median of DMSO wells […], cell-free background 0.052

Compound | growth [1] | growth (E. coli TESEC Mtb Alr [2]; [4]) | growth (E. coli TESEC Mtb Alr [2]; [5]) | growth (E. coli TESEC Mtb Alr [2]; [6]) | growth (E. coli TESEC Mtb Alr [2]; [7]) | growth (E. coli TESEC Mtb Alr [2]; [8]) | growth (E. coli TESEC Mtb Asd; [9]) | growth (E. coli TESEC Mtb Asd; [10]) | growth (E. coli TESEC Mtb DapB; [11]) | growth (E. coli TESEC Mtb DapB; [12]) | growth (E. coli TESEC Mtb Alr [3]; [13]) | growth (E. coli TESEC Mtb Alr [3]; [14])
O=c1[nH]c2ccccc2n1C1CCN(CCCC(c2ccc(F)cc2)c2ccc(F)cc2)CC1 [Pimozide] | 0.164 ± 0.013 | 0.243 ± 0.0073 | 0.2629 ± 0.0026 | 0.226 ± 0.045 | 0.106 ± 0.0046 | 0.142 ± 0.004 | 0.209 ± 0.024 | 0.396 ± 0.015 | 0.186 ± 0.015 | 0.227 ± 0.035 | 0.417 ± 0.0074 | 0.307 ± 0.034
CC(C)c1cccc(C(C)C)c1O [Propofol] | 0.245 ± 0.0043 | 0.309 ± 0.017 | 0.255 ± 0.0092 | 0.202 ± 0.0052 | 0.175 ± 0.0063 | 0.144 ± 0.0055 | 0.441 ± 0.024 | 0.439 ± 0.03 | 0.212 ± 0.011 | 0.236 ± 0.028 | 0.389 ± 0.01 | 0.328 ± 0.0056
O=P1(NCCCl)OCCCN1CCCl (stereo not drawn) [Ifosfamide] | 0.233 ± 0.012 | 0.301 ± 0.027 | 0.2741 ± 0.0022 | 0.175 ± 0.022 | 0.192 ± 0.0026 | 0.137 ± 0.0089 | 0.374 ± 0.074 | 0.48 ± 0.032 | 0.204 ± 0.0083 | 0.222 ± 0.026 | 0.417 ± 0.011 | 0.359 ± 0.01
C[C@]12CC[C@@H](O)C[C@@H]1CC[C@@H]1[C@@H]2CC[C@]2(C)C(=O)CC[C@@H]12 [Androsterone] | 0.117 ± 0.0044 | 0.123 ± 0.002 | 0.212 ± 0.012 | 0.118 ± 0.0038 | 0.0932 ± 0.0027 | 0.0878 ± 0.0015 | 0.148 ± 0.026 | 0.324 ± 0.044 | 0.141 ± 0.013 | 0.138 ± 0.011 | 0.3429 ± 0.0014 | 0.0883 ± 0.011
O=C(CCCN1CCC(n2c(=O)[nH]c3ccccc32)CC1)c1ccc(F)cc1 [Benperidol] | 0.181 ± 0.0021 | 0.269 ± 0.0074 | 0.263 ± 0.0054 | 0.179 ± 0.036 | 0.135 ± 0.0025 | 0.149 ± 0.0063 | 0.357 ± 0.062 | 0.434 ± 0.086 | 0.187 ± 0.026 | 0.21 ± 0.0039 | 0.411 ± 0.016 | 0.26 ± 0.02
C[C@]12N[C@H](Cc3ccccc31)c1ccccc12 [Dizocilpine maleate] | 0.2374 ± 0.0019 | 0.286 ± 0.009 | 0.273 ± 0.0096 | 0.158 ± 0.014 | 0.123 ± 0.0042 | 0.134 ± 0.0024 | 0.179 ± 0.014 | 0.415 ± 0.059 | 0.179 ± 0.019 | 0.18 ± 0.012 | 0.4169 ± 0.0029 | 0.304 ± 0.01
CN(C)[C@@H]1C(=O)C(C(N)=O)=C(O)[C@@]2(O)C(=O)C3=C(O)c4c(O)cccc4[C@@](C)(O)[C@H]3[C@H](O)[C@@H]12 [Oxytetracycline dihydrate] | 0.0451 ± 0.0028 | 0.0424 ± 0.00089 | 0.0418 ± 0.00081 | 0.044 ± 0.0021 | 0.0421 ± 0.0003 | 0.04303 ± 0.00012 | 0.0563 ± 0.0015 | 0.0587 ± 0.0032 | 0.0531 ± 0.00076 | 0.0536 ± 0.0012 | 0.0627 ± 0.0022 | 0.0555 ± 0.003
CC(=O)O[C@H]1CC[C@@]2(C)C(=CC[C@@H]3[C@@H]2CC[C@]2(C)C(=O)CC[C@@H]32)C1 [Dehydroisoandosterone 3-acetate] | 0.198 ± 0.065 | 0.239 ± 0.019 | 0.253 ± 0.01 | 0.144 ± 0.0063 | 0.106 ± 0.015 | 0.134 ± 0.0039 | 0.315 ± 0.044 | 0.391 ± 0.0042 | 0.181 ± 0.005 | 0.225 ± 0.017 | 0.376 ± 0.012 | 0.0699 ± 0.0044
C=C1CC[C@@]2(O)[C@H]3Cc4ccc(O)c5c4[C@@]2(CCN3CC2CC2)[C@H]1O5 [Nalmefene hydrochloride] | 0.238 ± 0.013 | 0.3098 ± 0.003 | 0.274 ± 0.0086 | 0.157 ± 0.0079 | 0.19 ± 0.005 | 0.1356 ± 0.0009 | 0.193 ± 0.041 | 0.328 ± 0.08 | 0.194 ± 0.028 | 0.226 ± 0.027 | 0.425 ± 0.007 | 0.327 ± 0.022
